This is an account of results in PubChem BioAssay (NCATS).

Each structure is given as a SMILES string. Unmarked numbers belong to inactive results. Results filed as inconclusive are left out. Calls of active or inactive are those of the source. Unless noted, the call rests on the fitted dose curve; in most records, active means well fitted curve in the direction sought with a large enough effect; inconclusive means small, poorly fitted or top-dose-only effect, or another doubt; inactive means no such curve, though single readings can be large; an effect the other way counts as inactive or inconclusive.

Assay [1] addresses Lysosomal acid glucosylceramidase (Homo sapiens) (UniProt P04062). In words: Glucocerebrosidase-p2 (AID 348; in the data active means potency below about 10 µM; further: potency means the concentration at half of the fitted maximal effect). The settings on record: purified GBA, blue fluorogenic substrate, 40 min. An outline of the steps:
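Compounds titrated from 0.6 nM upwards against 0.2 nM enzyme in pH 5.9 citric acid/KH2PO4, taurocholate, tween-20; blue fluorogenic substrate 80 uM, 40 min room temperature, stopped and read Ex 365/Em 440 for AC50.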

Assay [2] is described as follows: AP1 Signaling Pathway (AID 357; active means well fitted curve in either direction with a large enough effect, not every such curve was filed as active;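 further: ME-180 reporter cells stimulated with EGF at its EC50 level; on the % scale 0 is the no-effect control and ±100 the full control effect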). The settings on record: ME-180 AP-1-bla reporter, EGF-induced, beta-lactamase ratio, 5 h; at 7.69 µM (top of the series) unless noted. An outline of the steps: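 A ratiometric CCF4 readout (405 nm excitation; 460 and 530 nm emission) quantified AP-1-driven beta-lactamase in ME-180 cells after 5 h with compound and EC50 EGF; AC50 values were derived for activators and inhibitors.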

For assay [3], the target named is Cytochrome P450 1A2 (Homo sapiens) (UniProt P05177). The assay is described as follows: p450-cyp1a2 (AID 410; calls by dose curve; further: potency means the concentration at half of the fitted maximal effect). The settings on record: recombinant CYP1A2, luciferin-ME demethylation, luminescence; series mostly up to 57 µM. An outline of the steps: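 Inhibition was calculated relative to 57 uM furafylline (full inhibition). The reaction used human CYP1A2 at 20nM with Luciferin-ME at its Km, 100uM, driven by an NADPH-regenerating system for 60 min at room temperature.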

Assay [4] is described as follows: NFAT Signaling Pathway (AID 444; active means well fitted curve in either direction with a large enough effect, not every such curve was filed as active;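 further: carbachol stimulus at about its EC50 of 1 µM final; on the % scale 0 is the no-effect control and ±100 the full control effect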). Conditions: Jurkat NFAT-bla M1, carbachol, beta-lactamase ratio, 5 h; at 7.69 µM (top of the series) unless noted. In outline:
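Jurkat cells carrying an NFAT-driven β-lactamase reporter and co-transfected muscarinic M1 receptor were treated with compound plus carbachol (1 uM final, an EC50 level) for 5 h at 37 °C. CCF4 loading followed for 1 h at RT; 460/530 nm ratio gave %activity.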

A short description of assay [5]: Stat Signaling Pathway (AID 446; active means well fitted curve in either direction with a large enough effect, not every such curve was filed as active;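 further: ME-180 cervical cancer cells given 40 pM IL-6 alongside compound; SIE-controlled beta-lactamase reporter measured as 460/530 nm FRET emission ratio; on the % scale 0 is the no-effect control and ±100 the full control effect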). Conditions: ME-180 (cervical carcinoma) SIE beta-lactamase reporter, IL-6 stimulated, 5 h; at 7.69 µM (top of the series) unless noted. An outline of the steps:
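ME-180 cells carrying a SIE-driven beta-lactamase reporter are stimulated with 40 pM IL-6 for 5 h at 37C in the presence of compound. The 460/530 nm FRET substrate ratio is read after 2.5 h at RT. Data are normalised to 300 pM IL-6 and to 125 nM JAK inhibitor controls.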

Assay [6] addresses Glucocorticoid receptor (Homo sapiens) (UniProt P04150). In words: GR-GFP Redistribution (AID 450;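 active means compounds whose dose series gives a full or clear partial fitted curve of increased nuclear translocation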; further: potency means the concentration at half of the fitted maximal effect). Conditions: U2OS GR-GFP nuclear translocation, laser cytometry, 2 h.
For assay [7] the target is unchanged. The assay is described as follows: GR-EFC Redistribution (AID 451; calls by dose curve; further: potency means the concentration at half of the fitted maximal effect). The settings on record: CHO-K1 GR-EFC translocation, beta-gal luminescence, 2 h. In outline:
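CHO-K1 cells stably expressing nuclear-localized β-gal enzyme acceptor and GR fused C-terminally to the enzyme donor fragment; ligand-driven nuclear translocation restores β-gal by complementation. Compounds titrated up to 46 uM final, 2 h at 37 °C; luminescence read.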

Assay [8] deals with Mitogen-activated protein kinase 10 (Mus musculus) (UniProt Q61831). The assay is described as follows: JNK3 AlphaScreen Assay (AID 530; active means well fitted curve in either direction with a large enough effect, not every such curve was filed as active;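 further: kinase came from lysate of stimulated human HepG2 cells; on the % scale 0 is the no-effect control and ±100 the full control effect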). Conditions: JNK3 lysate, c-Jun phosphorylation; series mostly up to 57.1 µM. An outline of the steps: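 JNK3 came from HepG2 lysates pre-activated with IL-1beta and TNF-alpha and phosphorylated biotinylated GST-cJun (1-79) at 10 uM ATP, pH 7.6, room temperature. Compounds were titrated. AlphaScreen signal used anti-phospho-cJun (Ser73) antibody.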

In assay [9] the target is Cytochrome P450 3A4 (Homo sapiens) (UniProt P08684). In words: qHTS Assay for Activators of Cytochrome P450 3A4 (AID 885). Further: nearly all actives have a fitted effect of over 65% in size. The settings on record: recombinant CYP3A4, Luciferin-PPXE luminescence, 60 min; series mostly up to 57.1 µM. An outline of the steps: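 Human CYP3A4 (20 nM) with Luciferin-PPXE at 25 uM (its KM) in 200 mM KPO4; 10 min compound preincubation, then NADPH regeneration and 60 min reaction at RT. Luciferin read by luminescence; normalized to 57 uM ketoconazole full inhibition.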

Assay [10] addresses Cytochrome P450 2D6 (Homo sapiens) (UniProt P10635). In words: qHTS Assay for Inhibitors and Substrates of Cytochrome P450 2D6 (AID 891). Further: potency means the concentration at half of the fitted maximal effect; nearly all actives have a fitted effect of over 60% in size. Conditions: recombinant CYP2D6, luciferin-ME EGE luminescence; series mostly up to 57.1 µM. In outline:
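Human CYP2D6 (5 nM) with 30 uM Luciferin-ME EGE (at Km) in 100 mM KPO4, compound preincubated 10 min, then NADPH regeneration system for 60 min at room temperature. Luciferin read by luminescence; normalized to 1.43 uM quinidine.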

Assay [11] concerns the target Dual specificity protein kinase CLK4 (Homo sapiens) (UniProt Q9HAZ1). The assay is described as follows: qHTS Assay for Inhibitors of CDC-like Kinase 4 (Kinase-Glo Assay) (AID 1770). Further: nearly all actives have a fitted effect of over 65% in size. Further: potency means the concentration at half of the fitted maximal effect. The settings on record: recombinant Clk4, Kinase-Glo ATP depletion luminescence; series mostly up to 66.7 µM. An outline of the steps:
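25 nM Clk4 with 100 uM RS repeat peptide and 1 uM ATP (final) in Tris pH7.5, 10 mM MgCl2, 4.5 h at room temperature. Remaining ATP measured by Kinase-Glo luciferase luminescence.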

For assay [12] the target is unchanged. In words: qHTS Assay for Inhibitors of CDC-like Kinase 4 (ADP-Glo Assay) (AID 1771). Further: nearly all actives have a fitted effect of over 70% in size. Further: potency means the concentration at half of the fitted maximal effect. The settings on record: recombinant CLK4, ADP-Glo luminescence; series mostly up to 80 µM. In outline: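 Kinase reaction: Clk4 at 25 nM, RS repeat peptide substrate at 100 uM, ATP at 1 uM, 1 hr, room temperature. Product ADP detected as luciferase signal via ADP-Glo.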
A general note: In qHTS, concentration-response curves come from the screen itself.

The target is the same in assay [13]. The assay is described as follows: qHTS Assay for Inhibitors of CDC-like Kinase 4 (ADP-FP Assay) (AID 1795). Further: nearly all actives have a fitted effect of over 60% in size. Further: potency means the concentration at half of the fitted maximal effect. Conditions: Transcreener ADP fluorescence polarization; series mostly up to 50 µM. An outline of the steps: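 Recombinant Clk4 (6.25 nM) phosphorylated 100 uM RS repeat peptide with 1 uM ATP in 25 mM Tris pH 7.5, 10 mM MgCl2, 0.5 mM EGTA, 2.5 mM DTT, 0.01% Triton X-100 for 1 h. ADP was detected by Transcreener ADP2 competitive fluorescence polarization after 30 min at room temperature.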

For assay [14], the target named is Ubiquitin carboxyl-terminal hydrolase 1 (Homo sapiens) (UniProt O94782). In words: Inhibitors of USP1/UAF1: Pilot qHTS (AID 504865).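 Further: rhodamine fluorescence freed from ubiquitin-rhodamine substrate followed over time; top concentration of the series differs between compounds; on the % scale 0 is the no-effect control and ±100 the full control effect; nearly all actives have a fitted effect of over 35% in size.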 The settings on record: purified USP1/UAF1, Ub-rhodamine cleavage fluorescence; series mostly up to 54.9 µM. An outline of the steps: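 USP1/UAF1 complex at 1 nM preincubated 15 min at room temperature with compound, then Ub-Rho substrate added at 150 nM final. Fluorescence (480/540 nm) read kinetically in 50 mM HEPES pH 7.8, 0.5 mM EDTA, 1 mM TCEP, 0.1 mg/ml BSA, 0.01% Tween-20.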

Assay [15] can be described thus: Primary qHTS for small molecule stabilizers of the endoplasmic reticulum resident proteome: Secreted ER Calcium Modulated Protein (SERCaMP) assay (AID 1508630). Further: on the % scale 0 is the no-effect control and ±100 the full control effect. The settings on record: SH-SY5Y GLuc-SERCaMP (Gaussia luciferase released on ER calcium loss) secretion, thapsigargin, luminescence; series mostly up to 38.4 µM. In outline: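 GLuc-SERCaMP-expressing SH-SY5Y cells, pretreated 16 h with compound, are challenged with thapsigargin to empty ER calcium stores; after 4 h, coelenterazine is added directly to the medium and luminescence is imaged.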

Assay [16] addresses 3',5'-cyclic-AMP phosphodiesterase 4B (Homo sapiens) (UniProt Q07343). The assay is described as follows: qHTS Assay for Inhibitors of PDE-IV (AID 607; active means well fitted activation curve with a large enough effect in the main read-out, with a control signal flat, not every such curve was filed as active; further: % of control where 0% means no effect). Conditions: HEK293 ACTOne CNG channel cells, membrane potential fluorescence; series mostly up to 22.9 µM. An outline of the steps: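 HEK293 ACTOne cells with CNG channel (1000/well), endogenous PDE4; membrane potential dye, compounds up to 22.9 uM final. Fluorescence Ex 535/Em 590; RO 20-1724 (100 uM final) as reference.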

Assay [17] concerns the target Cytochrome P450 2C9 (Homo sapiens) (UniProt P11712). The assay is described as follows: qHTS Assay for Inhibitors and Substrates of Cytochrome P450 2C9 (AID 883). Further: on the % scale 0 is the no-effect control and ±100 the full control effect; nearly all actives have a fitted effect of over 60% in size. Conditions: recombinant CYP2C9, luciferin-H luminescence, 60 min; series mostly up to 57.1 µM. An outline of the steps:
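A luminogenic readout tracked human CYP2C9 (10nM) converting deoxyluciferin (100uM, at KM) in 25mM KPO4 during 60 min at 37C with regenerated NADPH. Values normalized to 57uM sulphaphenazole as complete inhibition.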

In assay [18] the target is Cytochrome P450 3A4 (Homo sapiens) (UniProt P08684). In words: qHTS Assay for Inhibitors and Substrates of Cytochrome P450 3A4 (AID 884). Further: nearly all actives have a fitted effect of over 50% in size. Further: potency means the concentration at half of the fitted maximal effect. The settings on record: recombinant CYP3A4, Luciferin-PPXE luminescence; series mostly up to 57.1 µM. An outline of the steps: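 20 nM human CYP3A4 with 25 uM Luciferin-PPXE (at KM) in 200 mM KPO4, preincubated 10 min with compound; NADPH regeneration started a 60 min RT reaction. Luciferin detected by luminescence, normalized to 57 uM ketoconazole as full inhibition.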

Assay [19] has as its target Cytochrome P450 2C19 (Homo sapiens) (UniProt P33261). In words: qHTS Assay for Inhibitors and Substrates of Cytochrome P450 2C19 (AID 899). Further: potency means the concentration at half of the fitted maximal effect; nearly all actives have a fitted effect of over 60% in size. Conditions: recombinant CYP2C19, luciferin-H EGE luminescence; series mostly up to 57.1 µM. An outline of the steps: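 NADPH-dependent conversion of Luciferin-H EGE (10uM, at KM) by 5nM enzyme in 50mM KPO4, 60 min at 37C following 10 min compound preincubation. Stopped with luciferin detection buffer; luminescence read after 20 min.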

Cytochrome P450 1A2 (Homo sapiens), sequence (P05177 whole entry, looked up): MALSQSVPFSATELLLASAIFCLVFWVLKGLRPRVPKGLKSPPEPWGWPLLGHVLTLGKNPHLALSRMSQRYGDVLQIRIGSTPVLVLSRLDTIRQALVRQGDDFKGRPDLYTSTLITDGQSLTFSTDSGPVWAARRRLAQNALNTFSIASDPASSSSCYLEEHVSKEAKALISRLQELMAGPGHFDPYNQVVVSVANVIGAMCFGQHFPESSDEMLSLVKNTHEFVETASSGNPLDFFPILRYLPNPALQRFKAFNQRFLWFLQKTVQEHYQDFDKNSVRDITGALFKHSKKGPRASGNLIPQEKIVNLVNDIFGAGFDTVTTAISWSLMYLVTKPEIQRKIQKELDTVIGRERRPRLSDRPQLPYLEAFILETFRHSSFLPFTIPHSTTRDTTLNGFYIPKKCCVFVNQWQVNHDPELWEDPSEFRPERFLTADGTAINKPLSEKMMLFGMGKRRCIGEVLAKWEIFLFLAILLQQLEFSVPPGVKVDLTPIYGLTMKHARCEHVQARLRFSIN
Ubiquitin carboxyl-terminal hydrolase 1 (Homo sapiens), sequence (O94782 whole entry, looked up): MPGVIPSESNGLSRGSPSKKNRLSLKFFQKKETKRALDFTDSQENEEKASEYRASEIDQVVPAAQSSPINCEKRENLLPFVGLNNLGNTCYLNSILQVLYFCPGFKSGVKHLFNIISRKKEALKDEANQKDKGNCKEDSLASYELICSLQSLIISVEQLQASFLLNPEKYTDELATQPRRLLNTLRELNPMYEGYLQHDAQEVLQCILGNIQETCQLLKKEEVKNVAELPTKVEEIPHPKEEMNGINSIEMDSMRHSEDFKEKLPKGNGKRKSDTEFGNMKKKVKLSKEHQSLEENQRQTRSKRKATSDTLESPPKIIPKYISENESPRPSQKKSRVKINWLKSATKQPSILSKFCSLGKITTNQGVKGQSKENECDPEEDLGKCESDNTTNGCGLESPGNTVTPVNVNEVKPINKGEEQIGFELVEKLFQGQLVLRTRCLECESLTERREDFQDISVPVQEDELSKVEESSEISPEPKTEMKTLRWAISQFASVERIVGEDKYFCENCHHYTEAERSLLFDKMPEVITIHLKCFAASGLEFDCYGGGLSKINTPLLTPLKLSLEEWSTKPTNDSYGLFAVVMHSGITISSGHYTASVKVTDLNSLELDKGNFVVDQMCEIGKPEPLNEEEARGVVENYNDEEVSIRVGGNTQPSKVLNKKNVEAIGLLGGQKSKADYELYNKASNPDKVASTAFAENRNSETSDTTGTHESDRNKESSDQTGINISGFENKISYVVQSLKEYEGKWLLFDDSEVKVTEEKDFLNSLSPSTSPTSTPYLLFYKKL
Cytochrome P450 3A4 (Homo sapiens), sequence (P08684 whole entry, looked up): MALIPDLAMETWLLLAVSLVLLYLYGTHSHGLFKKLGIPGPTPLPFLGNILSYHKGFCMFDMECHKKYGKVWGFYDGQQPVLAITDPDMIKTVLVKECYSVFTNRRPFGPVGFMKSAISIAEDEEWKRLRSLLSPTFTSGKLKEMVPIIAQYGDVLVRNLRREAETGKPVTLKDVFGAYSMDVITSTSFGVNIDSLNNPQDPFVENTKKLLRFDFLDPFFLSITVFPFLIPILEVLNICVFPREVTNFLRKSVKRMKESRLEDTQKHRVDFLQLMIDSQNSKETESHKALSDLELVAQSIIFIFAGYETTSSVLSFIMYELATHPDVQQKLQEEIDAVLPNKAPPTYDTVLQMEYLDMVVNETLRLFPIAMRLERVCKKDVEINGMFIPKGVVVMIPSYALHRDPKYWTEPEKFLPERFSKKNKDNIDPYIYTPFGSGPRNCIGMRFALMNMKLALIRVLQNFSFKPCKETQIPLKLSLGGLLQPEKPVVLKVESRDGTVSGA
Dual specificity protein kinase CLK4 (Homo sapiens), sequence (Q9HAZ1 whole entry, looked up): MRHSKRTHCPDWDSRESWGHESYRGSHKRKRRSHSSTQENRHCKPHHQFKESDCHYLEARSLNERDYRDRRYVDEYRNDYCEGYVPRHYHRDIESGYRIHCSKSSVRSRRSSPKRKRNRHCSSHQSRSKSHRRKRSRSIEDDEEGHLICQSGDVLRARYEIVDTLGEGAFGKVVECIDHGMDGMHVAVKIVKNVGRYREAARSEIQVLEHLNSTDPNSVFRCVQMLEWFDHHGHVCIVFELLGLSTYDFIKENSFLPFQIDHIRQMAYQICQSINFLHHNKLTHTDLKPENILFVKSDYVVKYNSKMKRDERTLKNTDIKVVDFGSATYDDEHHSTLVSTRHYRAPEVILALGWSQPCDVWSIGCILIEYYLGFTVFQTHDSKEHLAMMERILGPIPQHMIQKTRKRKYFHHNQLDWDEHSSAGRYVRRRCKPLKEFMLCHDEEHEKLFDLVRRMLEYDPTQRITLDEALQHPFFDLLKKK
Glucocorticoid receptor (Homo sapiens), sequence (P04150 whole entry, looked up): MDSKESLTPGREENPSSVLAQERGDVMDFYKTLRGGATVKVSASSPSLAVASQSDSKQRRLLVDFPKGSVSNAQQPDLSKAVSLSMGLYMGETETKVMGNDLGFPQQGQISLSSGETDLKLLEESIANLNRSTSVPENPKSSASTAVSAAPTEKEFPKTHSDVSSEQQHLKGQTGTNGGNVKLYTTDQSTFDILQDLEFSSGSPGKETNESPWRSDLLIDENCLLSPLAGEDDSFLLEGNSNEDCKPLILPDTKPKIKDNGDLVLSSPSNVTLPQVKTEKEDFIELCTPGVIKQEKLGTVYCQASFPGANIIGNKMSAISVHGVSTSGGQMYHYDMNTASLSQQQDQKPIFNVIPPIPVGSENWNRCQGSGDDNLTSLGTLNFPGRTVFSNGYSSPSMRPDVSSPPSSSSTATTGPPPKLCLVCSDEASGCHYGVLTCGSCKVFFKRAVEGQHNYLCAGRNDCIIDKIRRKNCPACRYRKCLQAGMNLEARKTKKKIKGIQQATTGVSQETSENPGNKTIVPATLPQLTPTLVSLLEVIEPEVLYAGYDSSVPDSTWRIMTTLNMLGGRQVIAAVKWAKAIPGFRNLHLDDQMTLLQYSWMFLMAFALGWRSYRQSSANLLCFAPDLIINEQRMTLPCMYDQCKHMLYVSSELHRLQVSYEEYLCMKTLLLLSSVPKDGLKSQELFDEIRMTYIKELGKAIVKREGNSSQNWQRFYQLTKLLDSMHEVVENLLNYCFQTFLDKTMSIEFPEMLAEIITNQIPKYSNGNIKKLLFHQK
Lysosomal acid glucosylceramidase (Homo sapiens), sequence (P04062 whole entry, looked up): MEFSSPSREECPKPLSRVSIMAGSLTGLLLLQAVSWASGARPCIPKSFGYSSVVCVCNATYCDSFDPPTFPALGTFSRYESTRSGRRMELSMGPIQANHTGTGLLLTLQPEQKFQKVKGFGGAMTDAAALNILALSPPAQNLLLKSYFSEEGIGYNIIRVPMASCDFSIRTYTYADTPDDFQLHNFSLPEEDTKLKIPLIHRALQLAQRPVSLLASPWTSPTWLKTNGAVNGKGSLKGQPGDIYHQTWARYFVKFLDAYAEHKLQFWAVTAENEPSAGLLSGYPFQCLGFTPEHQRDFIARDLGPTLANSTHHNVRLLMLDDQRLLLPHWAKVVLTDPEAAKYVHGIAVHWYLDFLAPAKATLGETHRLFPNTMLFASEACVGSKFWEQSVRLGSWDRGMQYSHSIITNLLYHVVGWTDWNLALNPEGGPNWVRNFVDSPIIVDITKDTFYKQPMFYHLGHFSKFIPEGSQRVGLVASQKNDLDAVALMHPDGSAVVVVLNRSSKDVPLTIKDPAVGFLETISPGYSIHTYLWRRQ
Cytochrome P450 2C19 (Homo sapiens), sequence (P33261 whole entry, looked up): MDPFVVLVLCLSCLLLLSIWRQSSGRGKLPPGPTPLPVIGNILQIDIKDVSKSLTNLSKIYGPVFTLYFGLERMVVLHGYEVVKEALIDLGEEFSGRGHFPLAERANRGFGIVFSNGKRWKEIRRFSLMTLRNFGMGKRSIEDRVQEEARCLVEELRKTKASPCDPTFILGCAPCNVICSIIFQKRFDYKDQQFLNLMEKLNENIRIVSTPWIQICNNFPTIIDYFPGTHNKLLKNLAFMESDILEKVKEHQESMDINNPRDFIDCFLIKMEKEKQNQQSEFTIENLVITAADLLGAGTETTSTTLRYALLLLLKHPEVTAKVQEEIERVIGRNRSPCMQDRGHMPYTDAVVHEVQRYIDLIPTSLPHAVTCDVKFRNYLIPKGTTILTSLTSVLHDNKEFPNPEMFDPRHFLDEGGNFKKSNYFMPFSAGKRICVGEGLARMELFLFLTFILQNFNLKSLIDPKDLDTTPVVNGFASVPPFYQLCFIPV
Cytochrome P450 2C9 (Homo sapiens), sequence (P11712 whole entry, looked up): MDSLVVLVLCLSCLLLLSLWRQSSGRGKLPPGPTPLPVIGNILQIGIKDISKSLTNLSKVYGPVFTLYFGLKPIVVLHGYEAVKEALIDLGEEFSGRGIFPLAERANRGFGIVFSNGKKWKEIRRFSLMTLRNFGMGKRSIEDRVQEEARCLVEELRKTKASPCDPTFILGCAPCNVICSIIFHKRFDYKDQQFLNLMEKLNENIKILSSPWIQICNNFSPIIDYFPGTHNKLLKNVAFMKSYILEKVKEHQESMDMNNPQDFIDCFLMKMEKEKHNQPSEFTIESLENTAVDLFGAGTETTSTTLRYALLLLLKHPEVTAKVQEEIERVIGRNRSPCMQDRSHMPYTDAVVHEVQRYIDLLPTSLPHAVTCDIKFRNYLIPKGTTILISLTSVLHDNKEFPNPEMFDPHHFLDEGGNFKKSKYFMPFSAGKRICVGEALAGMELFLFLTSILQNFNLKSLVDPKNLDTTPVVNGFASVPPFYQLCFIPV

Consider `CN(C)Cc1ccccc1-c1nc(NC2CC2)c2ccccc2n1`, for which the Potency in assay [1] was over 11.4 µM; in [3], 5.01 µM (active); in assay [6], over 46 µM; in assay [7] it was over 46 µM; in assay [10], 3.98 µM (active). Further, the activity change, negative = inhibition in assay [2] was 1.1%; in [4], -22.4%. Also, the activity, negative = inhibition in [5] is 7.64%. The Potency entry in assay [8], in [9], in assay [11], in [12], in [13] and in assay [14] was “inactive” throughout. Besides, the result in assay [15] was inactive.

Take `CNc1nc(-c2c(C)noc2C)nc2ccccc12`: the Potency in [1] was over 11.4 µM; in assay [3], 0.0501 µM (active); in assay [6], over 46 µM; in [7], over 46 µM; in assay [11], 17.8 µM (active); in assay [12] it was 20 µM (active). The activity change, negative = inhibition in assay [2] was 5.72%; in [4], 8.72%; in assay [17], 37.6% [at 2.29 µM]. In addition, the activity, negative = inhibition in assay [5] was -5.04%. Also, the Potency result in [8], in assay [16], in assay [9] and in assay [13] was “inactive” each time. Further, the result in assay [15] was inactive.

For the compound `COc1cccc(Cn2c(=O)c(-c3ccccc3)nc3cnc(OC)nc32)c1`, the Potency in assay [1] is over 11.4 µM; in [3], 15.8 µM (active); in assay [6], over 9.22 µM; in assay [7], over 46 µM; in assay [18], 7.94 µM (active). Besides, the activity change, negative = inhibition in assay [2] is -11.6%; in [4] it was -17.4%. The activity, negative = inhibition in assay [5] was 1.57%. Besides, the Potency entry in assay [8], in [9], in [11], in assay [12], in [13] and in assay [14] was “inactive” each time. For the same compound, the outcome in [15] was inactive.

As for `COc1cccc(-c2cc(NCc3ccccc3)ncn2)c1`, the Potency in [1] is over 11.4 µM; in assay [3], 2 µM (active); in assay [6] it was over 46 µM; in [7], over 46 µM; in assay [19], 7.94 µM (active); in [11], 15.8 µM (active). In addition, the Potency is 28.2 µM (active) in assay [12] and 12.6 µM (active) in assay [13]. Moreover, the results for the activity change, negative = inhibition in assay [2] and in [4] were -18.4% and 13.6%, respectively. The activity, negative = inhibition in [5] was -5.77%. For the same compound, the Potency result in assay [8], in [9] and in [14] was “inactive” in each case. In addition, the outcome in [15] was inactive.

On to `COc1ccc(-c2nc3cnc(N(C)C)nc3n(C[C@H]3CCCO3)c2=O)cc1`, for which the Potency in [1] is over 11.4 µM; in [3], 3.16 µM (active); in [6], over 9.22 µM; in assay [7], over 46 µM. Also, the activity change, negative = inhibition in assay [2] is 1.23%; in [4], -3.89%. For the same compound, the activity, negative = inhibition in [5] is 2.75%. Besides, the Potency result in assay [9], in assay [11], in [12], in assay [13] and in assay [14] was “inactive” throughout. Further, the outcome in assay [15] was inactive.

With `COc1ccccc1CNc1cc(-c2ccccc2C(F)(F)F)ncn1`, the Potency in assay [1] was over 11.4 µM; in assay [3], 15.8 µM (active); in assay [7], over 46 µM; in assay [19], 1 µM (active). In addition, the results for the activity change, negative = inhibition in assay [2], in assay [4] and in assay [17] were -11.1%, -8.05% and 8.84% [at 2.29 µM], respectively. The activity, negative = inhibition in assay [5] was 9.59%. The Potency result in assay [8], in assay [16], in assay [18], in assay [11], in assay [12] and in assay [13] was “inactive” in each case. In assay [14], the Potency result is “inactive”. Besides, in assay [15], the outcome was inactive.
